# Measured values as given in PubChem BioAssay (NCATS).
# Results filed as inconclusive are left out. Active and inactive are the calls of the source. Calls follow the shape of the dose curve; as a rule, active = well fitted inhibition curve with a large enough effect; inconclusive = small, poorly fitted or top-dose-only effect; inactive = no such curve, though single readings can be large or run the other way.
# Tested on: Zika virus NS2B-NS3 protease (linked construct)
# Assay: Primary screen NINDS Rhodamine qHTS for Zika virus inhibitors (AID 1347160); also: nearly all actives have a fitted effect of over 55% in size
# Settings: purified NS2B-NS3 protease, Rhodamine110 substrate fluorescence; series mostly up to 57.1 µM; activity change, negative = inhibition: at the top concentration
# Method in brief: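 Kinetic fluorescence (Ex 480 nm, Em 540 nm) over 15 min with 1.5 microM Rhodamine110 peptide and 25 nM linked protease.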
# % is scaled to controls: 0 for no effect and ±100 for the full control effect.
Compound,"activity change, negative = inhibition",outcome
CCS(=O)c1nc(-c2cccc(OCc3ccccc3)c2)cc(C(F)(F)F)n1 (configuration not stated),-16.6% (inactive),–
CCN(CC)C(=O)c1ccc(Nc2nc(OCC3CCCCC3)c3[nH]cnc3n2)cc1,-11.7% (inactive),–
O=C([C@@H]1CCCN(c2ccc3[nH]c(C4(n5cc(Cl)cn5)CC4)nc3n2)C1)N1CCCC1,55.7% (inactive),–
O=S(=O)(NCc1ccccn1)c1ccc(Br)c2ccccc12,21.6% (inactive),–
CNc1ccc([N+](=O)[O-])c(Nc2ccc3[nH]ncc3c2)n1,9.2% (inactive),–
Cc1cc(-c2cnc(N)c3c(-c4ccc5scnc5c4)csc23)n(C)n1,-0.913% (inactive),–
COC1CC/C=C(\C)C(=O)Nc2cc(O)cc(c2)CC(C)CC(OC)C(O)C(C)/C=C(\C)C1OC(N)=O (configuration not stated),-3.97% [at 33.1 µM] (inactive),–
Nc1nc(NC2CC2)cc(-c2cccc(Cl)c2Cl)n1,–,inactive
Cc1cc(C)cc(-c2cnc3cc(Cl)c(-c4cccc(O)c4)cc3c2OCCCN)c1,–,inactive
C=CC(C)(O)CC[C@@H]1[C@@]2(C)CCCC(C)(C)C2CC[C@@]1(C)O (some centres not stated),23% (inactive),–
CCOC(=O)CCNc1cc(N2CCc3ccccc3CC2)nc(-c2cccnc2)n1,18% (inactive),–
CNCCC(c1cccs1)c1ccc(O)c2ccccc12 (configuration not stated),182% (inactive),–
CC(C)S(=O)(=O)Nc1ccc(F)c(C(=O)c2c[nH]c3ncc(-c4cccnc4)cc23)c1F,-22.5% (inactive),–
Nc1nc2c(nc(Br)n2[C@@H]2O[C@@H]3COP(=O)(O)O[C@H]3[C@H]2O)c(=O)[nH]1,0.0358% (inactive),–
CN(C)c1cccc(Oc2cnc(Nc3cccc(O)c3)nc2)c1,8.97% (inactive),–
CC(C)(CNC(=O)c1cccc(-c2noc(C(F)(F)F)n2)c1)c1coc(-c2ccccc2)n1,-11.4% (inactive),–
Cc1cc(F)ccc1[C@H]1C[C@@H](N2CCN3C(=O)CC[C@H]3C2)CCN1C(=O)N(C)[C@H](C)c1cc(C(F)(F)F)cc(C(F)(F)F)c1,-7% (inactive),–
C=C[C@](C)(O)CC[C@H]1C(C)=CC(=O)[C@H]2C(C)(C)CCC[C@]12C,-5.74% (inactive),–
CC1(C)CC[C@]2(C(=O)O[C@@H]3O[C@H](CO)[C@@H](O)[C@H](O)[C@H]3O)CC[C@]3(C)C(=CCC4[C@@]5(C)CC[C@H](O[C@@H]6O[C@H](C(=O)O)[C@H](O)[C@H](O)[C@H]6O)C(C)(C)C5CC[C@]43C)[C@@H]2C1 (some centres not stated),-10.5% [at 15.1 µM] (inactive),–

Compound,"activity change, negative = inhibition",outcome
C/C=C(\C)[C@@H]1C(C)=C[C@@H]2[C@H]([C@@H]1/C=C/C=C/C(=O)O)[C@@H](C)CC[C@@H]2O,-25.7% [at 33.1 µM] (inactive),–
C=C1C(=O)O[C@@H]2/C=C(\C)CC/C=C(/C=O)[C@H](OC)[C@@H](OC(=O)C(C)C)[C@@H]12,-7.09% [at 33.1 µM] (inactive),–
C=C1C(=O)OC2/C=C(\COC(C)=O)CC/C=C(\C=O)CC(OC(=O)CC(C)C)C12 (configuration not stated),7.93% [at 33.1 µM] (inactive),–
CC(C)c1ccc(-c2cc(=O)c3ccccc3o2)cc1,-10.4% (inactive),–
COc1ccc(CNc2nc(N(CCO)CCO)nc3c2ncn3C(C)C)cc1,15.3% (inactive),–
CC(C)(C)c1ccc2c(c1)CC[C@H]2NC(=O)Nc1cccc2[nH]ncc12,-2.28% (inactive),–
Cc1cc2ncc(C(=O)NCC(C)(C)NCC(=O)N3CCC[C@H]3C#N)cn2n1,15.7% (inactive),–
COc1cc(-c2cn(C3CCc4c(F)cccc4N(CC(F)(F)F)C3=O)nn2)ccc1-n1cnc(C)c1 (configuration not stated),–,inactive
COC(=O)N1CCC(n2ncc3c(N4CCOCC4)nc(-c4ccc(NC(=O)NC5CC5)cc4)nc32)CC1,11.5% (inactive),–
CC(=O)OC1C(OC(=O)c2ccccc2)C2C(C)(C)CCC(OC(C)=O)C2(C)C23CCC(C)(C2)C(=O)CC13 (configuration not stated),-15% [at 33.1 µM] (inactive),–
COc1cc(F)c(C(C)C)cc1-c1ccc(C(F)(F)F)cc1CN1C(=O)OC(c2cc(C(F)(F)F)cc(C(F)(F)F)c2)C1C (configuration not stated),-8.06% (inactive),–
C=CC(=O)Nc1cc(-n2c(=O)ccc3cnc4ccc(-c5ccc(NS(C)(=O)=O)cc5)cc4c32)ccc1C,–,inactive
CCC(C(C)O)n1ncn(-c2ccc(N3CCN(c4ccc(OCC5COC(Cn6cncn6)(c6ccc(F)cc6F)C5)cc4)CC3)cc2)c1=O (configuration not stated),–,inactive
CCCCOc1ccc(S(=O)(=O)n2c(C)nc3ccccc32)cc1,6.03% [at 33.1 µM] (inactive),–
CC(C)=C1C[C@@]2(C)C(=CC1=O)CC[C@@H](OC(=O)/C(C)=C/CO)[C@@H]2C,–,inactive [at 33.1 µM]
CC(=O)OCC(=O)[C@@]12O[C@@H]1C[C@H]1[C@@H]3CC=C4C[C@@H](O)CC[C@]4(C)[C@H]3CC[C@@]12C,8.16% (inactive),–
CC(/C=C/C(=O)NO)=C\[C@@H](C)C(=O)c1ccc(N(C)C)cc1,-7.11% (inactive),–
Cc1cnc(-c2ccccc2C(C)C)nc1NCc1ccc(-n2ccnn2)cc1,5.71% (inactive),–
